Read-out in assay [1]: TIMP metallopeptidase inhibitor 1 (TIMP1), TIMP1 (gene 7076)
Put plainly: BSK_hDFCGF_TIMP1: BioMAP Diversity Plus: hDFCGF Assay for TIMP metallopeptidase inhibitor 1 (TIMP1) Biomarker Activity (AID 2283062). The settings on record: primary human foreskin fibroblasts; actives raise or lower the signal. The gist of the method: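 Human foreskin fibroblast primary cultures dosed for 24 h; secreted/surface TIMP-1 quantified by ELISA. Bidirectional curve fitting against DMSO baseline; cytotoxicity tracked in parallel cultures by SRB total-protein staining.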

Read-out in assay [2]: Monokine induced gamma interferon (MIG), CXCL9 (gene 4283)
Put plainly: BSK_hDFCGF_MIG: BioMAP Diversity Plus: hDFCGF Assay for Monokine induced gamma interferon (MIG) Biomarker Activity (AID 2283063). As to conditions: primary human foreskin fibroblasts; actives raise or lower the signal. The gist of the method: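 MIG/CXCL9 measured by ELISA 24 h after dosing primary human skin fibroblasts. Activity fitted in both directions against DMSO controls. Cytotoxicity was checked in parallel cultures by SRB staining read at 560 nm.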

Read-out in assay [3]: Matrix Metallopeptidase 1 (MMP1), MMP1 (gene 4312)
Put plainly: BSK_hDFCGF_MMP1: BioMAP Diversity Plus: hDFCGF Assay for Matrix Metallopeptidase 1 (MMP1) Biomarker Activity (AID 2283064). The settings on record: primary human foreskin fibroblasts; actives raise or lower the signal. In a few lines: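 hDFCGF primary fibroblasts (human foreskin); chemical added; 24 h; MMP1 by ELISA; bidirectional fit vs DMSO.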

Read-out in assay [4]: Vascular cell adhesion molecule 1 (VCAM1), VCAM1 (gene 7412)
Put plainly: BSK_hDFCGF_VCAM1: BioMAP Diversity Plus: hDFCGF Assay for Vascular cell adhesion molecule 1 (VCAM1) Biomarker Activity (AID 2283065).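 As to AC50: VCAM-1 protein level quantified by ELISA after 24 h chemical exposure.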 As to conditions: primary human foreskin fibroblasts; actives raise or lower the signal. In a few lines: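 Human foreskin fibroblast primary cells dosed with chemical, VCAM-1 measured by ELISA at 24 h. Bidirectional curve fitting relative to DMSO as negative control/baseline.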

Read-out in assay [5]: Plasminogen activator inhibitor-1 (PAI1), SERPINE1 (gene 5054)
In words: BSK_hDFCGF_PAI1: BioMAP Diversity Plus: hDFCGF Assay for Plasminogen activator inhibitor-1 (PAI1) Biomarker Activity (AID 2283066). As to conditions: primary human foreskin fibroblasts; actives raise or lower the signal. The gist of the method: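 Human foreskin fibroblast primary cells, 24 h chemical exposure; PAI-1 measured by ELISA. Bidirectional fitting relative to DMSO; parallel cultures stained with SRB for total protein to flag overt cytotoxicity.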

Read-out in assay [6]: Intercellular Adhesion Molecule 1 (ICAM1), ICAM1 (gene 3383)
In words: BSK_KF3CT_ICAM1: BioMAP Diversity Plus: KF3CT Assay for Intercellular Adhesion Molecule 1 (ICAM1) Biomarker Activity (AID 2283067). As to conditions: primary human keratinocytes with fibroblasts; actives raise or lower the signal. In a few lines:
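Human keratinocyte–foreskin fibroblast co-culture was treated for 24 h. Cell-surface ICAM-1 was quantified by ELISA, fitted bidirectionally relative to DMSO. Cytotoxicity was checked in parallel cultures by SRB total-protein staining.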

Read-out in assay [7]: Interferon-gamma inducible Protein 10 (IP10), CXCL10 (gene 3627)
Put plainly: BSK_KF3CT_IP10: BioMAP Diversity Plus: KF3CT Assay for Interferon-gamma inducible Protein 10 (IP10) Biomarker Activity (AID 2283068). The settings on record: primary human keratinocytes with fibroblasts; actives raise or lower the signal. The gist of the method: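 Human keratinocyte plus foreskin fibroblast primary co-culture exposed to test chemical for 24 h; IP-10 measured by ELISA. Concentration-response fitted bidirectionally against DMSO control as baseline.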

Assay [8] in a line: BSK_KF3CT_SRB: Viability Assessment in the BioMAP Diversity Plus: KF3CT Assay (AID 2283069).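 Also: total protein by sulforhodamine B staining as a cytotoxicity measure; fitted for both signal gain and loss against DMSO baseline.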 As to conditions: primary human keratinocytes with fibroblasts. In a few lines:
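Keratinocytes co-cultured with foreskin fibroblasts (human primary); chemical added, 24 h; fix 10% TCA, stain 0.1% SRB, A560. Bidirectional fit vs DMSO.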

Read-out in assay [9]: Interleukin-1 alpha (IL1a), IL1A (gene 3552)
In words: BSK_KF3CT_IL1a: BioMAP Diversity Plus: KF3CT Assay for Interleukin-1 alpha (IL1a) Biomarker Activity (AID 2283070). The settings on record: primary human keratinocytes with fibroblasts; actives raise or lower the signal. In a few lines: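 Chemicals were dosed onto co-cultured human keratinocytes and foreskin fibroblasts, IL-1a was quantified by ELISA at 24 h, and activity was fitted in both directions relative to DMSO controls.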

Read-out in assay [10]: TIMP metallopeptidase inhibitor 2 (TIMP2), TIMP2 (gene 7077)
In words: BSK_KF3CT_TIMP2: BioMAP Diversity Plus: KF3CT Assay for TIMP metallopeptidase inhibitor 2 (TIMP2) Biomarker Activity (AID 2283071). As to conditions: primary human keratinocytes with fibroblasts; actives raise or lower the signal. The gist of the method:
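Co-culture of human primary keratinocytes and foreskin fibroblasts, measured 24 h after chemical dosing. TIMP-2 quantified by ELISA and fitted in both directions relative to DMSO. Cytotoxicity checked in parallel cultures by SRB total-protein staining.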

Read-out in assay [11]: Transforming growth factor beta 1 (TGFb1), TGFB1 (gene 7040)
Put plainly: BSK_KF3CT_TGFb1: BioMAP Diversity Plus: KF3CT Assay for Transforming growth factor beta 1 (TGFb1) Biomarker Activity (AID 2283072). As to conditions: primary human keratinocytes with fibroblasts; actives raise or lower the signal. The gist of the method:
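Human keratinocyte/foreskin fibroblast co-culture; TGF-b1 measured by ELISA 24 h after dosing, fitted bidirectionally versus DMSO. Cytotoxicity checked in parallel cultures by total protein (SRB staining, 560 nm).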

Read-out in assay [12]: C-C motif chemokine 2 (Homo sapiens) (UniProt P13500)
Put plainly: BSK_KF3CT_MCP1: BioMAP Diversity Plus: KF3CT Assay for Monocyte Chemoattractant Protein 1 (MCP1/CCL2) Biomarker Activity (AID 2283073). The settings on record: primary human keratinocytes with fibroblasts; actives raise or lower the signal. The gist of the method: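 Human keratinocyte–foreskin fibroblast co-culture; MCP-1 measured by ELISA 24 h after dosing. Bidirectional fit vs DMSO; cytotoxicity tracked by SRB total protein in parallel cultures.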

Read-out in assay [13]: Matrix Metallopeptidase 9 (MMP9), MMP9 (gene 4318)
Put plainly: BSK_KF3CT_MMP9: BioMAP Diversity Plus: KF3CT Assay for Matrix Metallopeptidase 9 (MMP9) Biomarker Activity (AID 2283074).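 As to AC50: MMP9 protein level quantified by ELISA in the co-culture.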 As to conditions: primary human keratinocytes with fibroblasts; actives raise or lower the signal. The gist of the method:
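Human keratinocyte/foreskin fibroblast co-culture; compound added; 24 h; MMP-9 by ELISA; bidirectional fit vs DMSO baseline.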

Read-out in assay [14]: urokinase plasminogen activator (uPA), PLAU (gene 5328)
In words: BSK_KF3CT_uPA: BioMAP Diversity Plus: KF3CT Assay for urokinase plasminogen activator (uPA) Biomarker Activity (AID 2283075). The settings on record: primary human keratinocytes with fibroblasts; actives raise or lower the signal. The gist of the method: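 ELISA readout of uPA, analyzed for signal gain or loss relative to DMSO, from a human primary keratinocyte–foreskin fibroblast co-culture measured 24 h after chemical treatment.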

Read-out in assay [15]: CD40, CD40 (gene 958)
Put plainly: BSK_LPS_CD40: BioMAP Diversity Plus: LPS Assay for CD40 Biomarker Activity (AID 2283076). The settings on record: primary human HUVEC with PBMC; actives raise or lower the signal. The gist of the method: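 HUVEC plus PBMC co-culture stimulated with LPS; CD40 quantified by ELISA 24 h after compound dosing. Fitting was bidirectional relative to DMSO. SRB staining of parallel cultures flagged overt cytotoxicity.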

Read-out in assay [16]: E-selectin (Homo sapiens) (UniProt P16581)
Put plainly: BSK_LPS_Eselectin: BioMAP Diversity Plus: LPS Assay for Eselectin Biomarker Activity (AID 2283077). As to conditions: primary human HUVEC with PBMC; actives raise or lower the signal. In a few lines:
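Human umbilical vein endothelial cells co-cultured with PBMC under LPS stimulation; cell-surface E-selectin measured by ELISA 24 h after dosing. Change in either direction versus DMSO, with SRB total-protein staining in parallel cultures for cytotoxicity.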

Read-out in assay [17]: Interleukin-8 (IL8), CXCL8 (gene 3576)
Put plainly: BSK_LPS_IL8: BioMAP Diversity Plus: LPS Assay for Interleukin-8 (IL8) Biomarker Activity (AID 2283078). As to conditions: primary human HUVEC with PBMC; actives raise or lower the signal. In a few lines:
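Human umbilical vein endothelial cells co-cultured with PBMC, LPS-stimulated, exposed to compound for 24 h. IL-8 quantified by ELISA; fitted in both directions against DMSO, with SRB total-protein staining of parallel cultures for cytotoxicity.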

A short description of assay [18]: BSK_LPS_SRB: Viability Assessment in the BioMAP Diversity Plus: LPS Assay (AID 2283079).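 Also: total protein by sulforhodamine B absorbance as a cytotoxicity measure; measured one day after compound addition; fitted in both directions against DMSO so loss or gain of signal counts.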 As to conditions: primary human HUVEC with PBMC. The gist of the method: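 Co-culture of human umbilical vein endothelial cells and PBMC, read 24 h after dosing. Total protein by 0.1% SRB staining after 10% TCA fixation, absorbance at 560 nm; bidirectional fit against DMSO.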

Read-out in assay [19]: Interleukin-1 alpha (IL1a), IL1A (gene 3552)
In words: BSK_LPS_IL1a: BioMAP Diversity Plus: LPS Assay for Interleukin-1 alpha (IL1a) Biomarker Activity (AID 2283080). The settings on record: primary human HUVEC with PBMC; actives raise or lower the signal. In a few lines:
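Human umbilical vein endothelial cells co-cultured with PBMC and stimulated with LPS; IL-1a measured by ELISA 24 h after dosing. Bidirectional fitting against DMSO; cytotoxicity checked by SRB staining in parallel cultures.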

Read-out in assay [20]: Monocyte Chemoattractant Protein-1 (MCP1), CCL2 (gene 6347)
In words: BSK_LPS_MCP1: BioMAP Diversity Plus: LPS Assay for Monocyte Chemoattractant Protein-1 (MCP1) Biomarker Activity (AID 2283081). As to conditions: primary human HUVEC with PBMC; actives raise or lower the signal. In a few lines: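 Human umbilical vein endothelial cells co-cultured with PBMC, LPS-stimulated; secreted MCP-1 measured by ELISA 24 h after compound addition. Bidirectional curve fitting against DMSO baseline; SRB total-protein staining in parallel cultures for cytotoxicity.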

Molecules are shown by their SMILES. Calls of active or inactive are those of the source. The calls were made as follows: active = hit-call score of the fitted dose curve at least 0.9, where 1 is the maximum; inactive = score below 0.9.

Experimental findings from PubChem BioAssay (EPA / NIEHS) are described below.

E-selectin (Homo sapiens), sequence (P16581 whole entry, looked up): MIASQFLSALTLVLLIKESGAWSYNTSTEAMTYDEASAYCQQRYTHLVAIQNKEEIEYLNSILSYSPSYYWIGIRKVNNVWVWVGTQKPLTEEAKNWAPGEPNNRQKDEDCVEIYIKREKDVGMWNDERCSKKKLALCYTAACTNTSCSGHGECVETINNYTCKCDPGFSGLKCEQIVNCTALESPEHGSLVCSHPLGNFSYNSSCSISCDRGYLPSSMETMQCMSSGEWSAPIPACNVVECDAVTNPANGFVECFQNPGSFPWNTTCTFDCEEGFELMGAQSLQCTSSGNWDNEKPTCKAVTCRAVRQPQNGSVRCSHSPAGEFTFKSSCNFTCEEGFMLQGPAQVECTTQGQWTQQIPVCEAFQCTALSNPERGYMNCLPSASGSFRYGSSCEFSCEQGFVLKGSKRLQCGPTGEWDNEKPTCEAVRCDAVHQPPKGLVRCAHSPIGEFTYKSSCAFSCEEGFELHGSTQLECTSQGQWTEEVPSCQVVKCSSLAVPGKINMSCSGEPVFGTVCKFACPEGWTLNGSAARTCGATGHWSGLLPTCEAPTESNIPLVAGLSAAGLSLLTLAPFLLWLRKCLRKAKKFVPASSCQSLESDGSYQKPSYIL

`C[C@]12C=CC3=C4CCC(=O)C=C4CC[C@H]3[C@@H]1CC[C@@H]2O`: the result in assay [1], in assay [2], in [3], in [6], in assay [7] and in assay [8] was inactive. The outcome in assay [9], in [10], in assay [11], in assay [12], in assay [13] and in [14] was inactive. Moreover, the result in assay [17], in [18], in assay [19] and in assay [20] was inactive. In addition, the AC50 (commonly the concentration giving half of the maximal activity seen) in assay [4] is 27.7 µM (active); in [5], 0.164 µM (active); in assay [15], 20 µM (active); in [16] it was 4.37 µM (active).
With `[Cl-].[Cl-].[Hg+2]`, the AC50 in assay [1] was 13.5 µM (active); in assay [2] it was 8.14 µM (active); in [3] it was 11.8 µM (active); in assay [4], 7.96 µM (active); in [6], 20.8 µM (active); in [7] it was 12.8 µM (active). For the same molecule, the AC50 in assay [8] was 13.2 µM (active); in assay [9], 30.4 µM (active); in assay [10], 29.2 µM (active); in assay [11] it was 7.74 µM (active); in [12], 20 µM (active); in [13], 13.5 µM (active). Besides, the AC50 in assay [14] is 13.1 µM (active); in [15] it was 38.8 µM (active); in [16], 37 µM (active); in assay [17], 30.9 µM (active); in assay [18], 20 µM (active). In addition, the outcome in assay [19] and in assay [20] was inactive.
With `N#CC(Br)Br`, the outcome in assay [1], in assay [2], in assay [3], in [4], in assay [5] and in assay [6] was inactive. The result in [7], in assay [8], in assay [9], in assay [10], in assay [11] and in [12] was inactive. The outcome in [13], in assay [14], in assay [15], in assay [16], in assay [17] and in assay [18] was inactive. In addition, the outcome in [19] and in assay [20] was inactive.
For `Cc1ccc(N=C=O)cc1N=C=O`, the result in assay [1], in [2], in [3], in [4], in [6] and in assay [7] was inactive. The outcome in assay [8], in [9], in assay [10], in [11], in assay [12] and in [13] was inactive. The outcome in assay [14], in assay [15], in assay [16], in [17], in assay [18] and in assay [19] was inactive. Also, in assay [20], the outcome was inactive.
As for `Nc1ccc(N=Nc2ccccc2)cc1`, the outcome in [1], in [2], in assay [3], in assay [5], in assay [6] and in assay [7] was inactive. The outcome in [8], in [9], in assay [10], in assay [11], in assay [12] and in assay [14] was inactive. For the same molecule, the result in assay [15], in assay [16], in [17], in assay [18], in [19] and in [20] was inactive. The AC50 in [4] and in [13] was 20 µM (active) in each case.
As for `CCOc1cccc(C2(N3CCN(c4ccccc4)CC3)CCC(C)CC2)c1` (configuration not stated), the result in [1], in assay [2], in assay [3], in assay [4], in assay [6] and in assay [7] was inactive. The outcome in [8], in assay [9], in [10], in [11], in [12] and in assay [13] was inactive. Also, the outcome in [14], in assay [15], in assay [16], in assay [17], in assay [18] and in [19] was inactive. In [20], the outcome was inactive.
